Assay results as given in paper PMC5540273 (PLoS ONE, 2017).
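Also: KINOMEscan kinase panel screen.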

What follows are molecules tested on CDK8. Conditions: concentration: 1 μM, replicates: in singlicate; n = 1.
`COc1ccc(Nc2nccc(N3CCC(NC(=O)c4cc5ccccc5s4)C3)n2)cc1` (stereo not drawn) [GSK1379738] was tested, and the “%Inh” value was 6%. With `Cc1ccc(-c2nc(Nc3ccncc3)c3ccccc3n2)s1` [GSK189015] the “%Inh” value was 3%. For `Cn1cncc1C(=O)NC1CCN(c2ccnc(Nc3ccc(F)cc3)n2)C1` (stereo not drawn) [GSK1379717], the “%Inh” value was 29%. For `COc1ccc(Nc2nccc(N3CCC(NC(=O)C(C)c4ccc(Cl)cc4)C3)n2)cc1` (stereo not drawn) [GSK1379735], the “%Inh” value was 35%. `COc1nccc(-c2c(-c3ccc(F)cc3)ncn2CCCN2CCOCC2)n1` [SB-282852] was tested, and the “%Inh” value was 55%. With `Cc1ccccc1Cn1ccn2c(=O)cc(N3CCOCC3)nc12` [GSK2269905] the “%Inh” value was 0%. In the case of `CS(=O)(=O)CCNCc1nc(-c2ccc3ncnc(Nc4ccc5c(cnn5Cc5ccccc5)c4)c3c2)cs1.Cl.Cl` [GW569716], the “%Inh” value is reported as 41%. With `O=C1NC(=O)C(c2ccc(Cl)cc2)=C1Nc1ccc(O)cc1` [SB-340867] the “%Inh” value was 11%. With `Cc1cccc2c(-c3ccncn3)c(-c3ccc(F)cc3)nn12` [GW515532] the “%Inh” value was 10%. In the case of `Cn1cncc1-c1cc2c(Nc3ccc(OCc4ccccc4)cc3)ncnc2cn1` [GW281179], the “%Inh” value is reported as 17%. In the case of `CCn1c(-c2ccccc2)nc2cnccc21` [SB-733416], the “%Inh” value is reported as 0%. `Nc1ncnc2occ(-c3ccc4c(c3)CCN4C(=O)Cc3cc(F)ccc3F)c12` [GSK2645446] was tested, and the “%Inh” value was 79%. `c1ccc(-c2ccnc3[nH]ccc23)cc1` [SB-693578] was tested, and the “%Inh” value was 35%. In the case of `O=C(Nc1n[nH]c2cc(-c3ccsc3)ccc12)C1CC1` [SB-732932], the “%Inh” value is reported as 0%. `COc1ccc(Nc2nccc(NCCNC(=O)Nc3cc(C)ccc3C)n2)cc1` [GSK1379899] was tested, and the “%Inh” value was 13%. In the case of `Cc1ccc(NC(=O)Nc2ccccc2F)cc1-c1ccc(C(=O)Nc2ccncc2)cc1` [GSK1398477], the “%Inh” value is reported as 19%. In the case of `Cl.Cl.Cl.N#Cc1ccc(CCNc2nccc(-c3cccc(CN4CCNCC4)c3)n2)cc1` [GSK2137462], the “%Inh” value is reported as 0%. `O=C1NC(=O)C(c2ccc(Cl)cc2)=C1Nc1cccc(Cl)c1` [SB-317651] was tested, and the “%Inh” value was 2%. With `Cc1ccccc1-c1cc(-c2c[nH]nc2-c2ccccn2)ccn1` [GW680061] the “%Inh” value was 23%. For `Fc1ccc(-c2nc3n(c2-c2ccncc2)CCS3)cc1` [GI98581], the “%Inh” value was 19%. With `CC(C)c1ccc(O)cc1Nc1ccnc2ccc(C(F)(F)F)cc12` [GW482059] the “%Inh” value was 25%. With `CC(=O)c1cccc(NC(=O)NC2CCN(c3ccnc(Nc4ccc(F)cc4)n3)C2)c1` (stereo not drawn) [GSK1379710] the “%Inh” value was 76%. `Cc1nccc(-c2c(-c3ccc(F)cc3)ncn2CCCN2CCOCC2)n1.Cl` [SB-282975] was tested, and the “%Inh” value was 39%. For `O=C(Nc1n[nH]c2nc(-c3ccco3)c(Br)cc12)C1CCN(Cc2ccccc2)C1.O=C(O)[C@H](O)[C@@H](O)C(=O)O` (stereo not drawn) [SB-742034], the “%Inh” value was 0%. For `O=c1cc(N2CCOCC2)nc2n(Cc3cccc(Cl)c3Cl)c3ccccc3n12` [GSK2299009], the “%Inh” value was 0%. With `Cn1cnc2c(N)ncnc21` [SKF-97623] the “%Inh” value was 46%. With `CNCc1ccc2nc(NC(=O)c3ccc(C(C)(C)C)cc3)cn2c1` the “%Inh” value was 1%. `COc1ccc(CSc2nnc(-c3ccc4nccn4c3)o2)cc1C(F)(F)F` was tested, and the “%Inh” value was 21%. With `O=C(Nc1n[nH]c2nc(-c3cccs3)c(Br)cc12)C1CCCC1` [SB-743341] the “%Inh” value was 75%. `Nc1nccc(-c2c(-c3ccc(F)cc3)ncn2C2CCN(Cc3ccccc3)CC2)n1` [SB-219980] was tested, and the “%Inh” value was 0%. In the case of `Cc1ccc(NC(=O)Nc2ccc(Cl)c(C(F)(F)F)c2)cc1-c1ccc(C(=O)Nc2ccncc2)cc1` [GSK1398470], the “%Inh” value is reported as 36%. In the case of `COc1ccc(CSc2nnc(-c3ccc4c(c3)CCO4)o2)cc1`, the “%Inh” value is reported as 0%. In the case of `NS(=O)(=O)c1cccc(N/C=C2\C(=O)Nc3ccc(S(=O)(=O)Cc4c(Cl)cccc4Cl)cc32)c1` [GSK398099], the “%Inh” value is reported as 0%. For `CNc1nc(-c2ccc3c(N)n[nH]c3c2)cc(N2C[C@@H](C(=O)NC3CCCCC3)OC[C@H]2C)n1` [GSK2375584], the “%Inh” value was 45%. With `CS(=O)(=O)Cc1ccc(Nc2nccc(-c3c(-c4cccc(NC(=O)C5CCCCC5)c4)nn4ncccc34)n2)cc1` [GSK350559] the “%Inh” value was 0%. With `COC(=O)c1cccc(NC(=O)NC2CCN(c3ccnc(Nc4ccc(OC)cc4)n3)C2)c1` (stereo not drawn) [GSK1379746] the “%Inh” value was 48%.

Each molecule was assayed on CDK9. Conditions: concentration: 1 μM, replicates: in singlicate; n = 1.
In the case of `COc1ccc(Nc2nccc(N3CCC(NC(=O)c4cc5ccccc5s4)C3)n2)cc1` (stereo not drawn) [GSK1379738], the “%Inh” value is reported as 2%. `Cc1ccc(-c2nc(Nc3ccncc3)c3ccccc3n2)s1` [GSK189015] was tested, and the “%Inh” value was 5%. In the case of `Cn1cncc1C(=O)NC1CCN(c2ccnc(Nc3ccc(F)cc3)n2)C1` (stereo not drawn) [GSK1379717], the “%Inh” value is reported as 0%. With `COc1ccc(Nc2nccc(N3CCC(NC(=O)C(C)c4ccc(Cl)cc4)C3)n2)cc1` (stereo not drawn) [GSK1379735] the “%Inh” value was 0%. `COc1nccc(-c2c(-c3ccc(F)cc3)ncn2CCCN2CCOCC2)n1` [SB-282852] was tested, and the “%Inh” value was 0%. For `Cc1ccccc1Cn1ccn2c(=O)cc(N3CCOCC3)nc12` [GSK2269905], the “%Inh” value was 0%. `CS(=O)(=O)CCNCc1nc(-c2ccc3ncnc(Nc4ccc5c(cnn5Cc5ccccc5)c4)c3c2)cs1.Cl.Cl` [GW569716] was tested, and the “%Inh” value was 0%. For `O=C1NC(=O)C(c2ccc(Cl)cc2)=C1Nc1ccc(O)cc1` [SB-340867], the “%Inh” value was 0%. In the case of `Cc1cccc2c(-c3ccncn3)c(-c3ccc(F)cc3)nn12` [GW515532], the “%Inh” value is reported as 0%. For `Cn1cncc1-c1cc2c(Nc3ccc(OCc4ccccc4)cc3)ncnc2cn1` [GW281179], the “%Inh” value was 0%. For `CCn1c(-c2ccccc2)nc2cnccc21` [SB-733416], the “%Inh” value was 0%. With `Nc1ncnc2occ(-c3ccc4c(c3)CCN4C(=O)Cc3cc(F)ccc3F)c12` [GSK2645446] the “%Inh” value was 0%. With `c1ccc(-c2ccnc3[nH]ccc23)cc1` [SB-693578] the “%Inh” value was 0%. In the case of `O=C(Nc1n[nH]c2cc(-c3ccsc3)ccc12)C1CC1` [SB-732932], the “%Inh” value is reported as 17%. In the case of `COc1ccc(Nc2nccc(NCCNC(=O)Nc3cc(C)ccc3C)n2)cc1` [GSK1379899], the “%Inh” value is reported as 0%. In the case of `Cc1ccc(NC(=O)Nc2ccccc2F)cc1-c1ccc(C(=O)Nc2ccncc2)cc1` [GSK1398477], the “%Inh” value is reported as 3%. With `Cl.Cl.Cl.N#Cc1ccc(CCNc2nccc(-c3cccc(CN4CCNCC4)c3)n2)cc1` [GSK2137462] the “%Inh” value was 22%. With `O=C1NC(=O)C(c2ccc(Cl)cc2)=C1Nc1cccc(Cl)c1` [SB-317651] the “%Inh” value was 0%. With `Cc1ccccc1-c1cc(-c2c[nH]nc2-c2ccccn2)ccn1` [GW680061] the “%Inh” value was 0%. For `Fc1ccc(-c2nc3n(c2-c2ccncc2)CCS3)cc1` [GI98581], the “%Inh” value was 0%. `CC(C)c1ccc(O)cc1Nc1ccnc2ccc(C(F)(F)F)cc12` [GW482059] was tested, and the “%Inh” value was 0%. In the case of `CC(=O)c1cccc(NC(=O)NC2CCN(c3ccnc(Nc4ccc(F)cc4)n3)C2)c1` (stereo not drawn) [GSK1379710], the “%Inh” value is reported as 17%. For `Cc1nccc(-c2c(-c3ccc(F)cc3)ncn2CCCN2CCOCC2)n1.Cl` [SB-282975], the “%Inh” value was 100%. With `O=C(Nc1n[nH]c2nc(-c3ccco3)c(Br)cc12)C1CCN(Cc2ccccc2)C1.O=C(O)[C@H](O)[C@@H](O)C(=O)O` (stereo not drawn) [SB-742034] the “%Inh” value was 0%. With `O=c1cc(N2CCOCC2)nc2n(Cc3cccc(Cl)c3Cl)c3ccccc3n12` [GSK2299009] the “%Inh” value was 6%. With `Cn1cnc2c(N)ncnc21` [SKF-97623] the “%Inh” value was 0%. `CNCc1ccc2nc(NC(=O)c3ccc(C(C)(C)C)cc3)cn2c1` was tested, and the “%Inh” value was 3%. `COc1ccc(CSc2nnc(-c3ccc4nccn4c3)o2)cc1C(F)(F)F` was tested, and the “%Inh” value was 0%. For `O=C(Nc1n[nH]c2nc(-c3cccs3)c(Br)cc12)C1CCCC1` [SB-743341], the “%Inh” value was 27%. With `Nc1nccc(-c2c(-c3ccc(F)cc3)ncn2C2CCN(Cc3ccccc3)CC2)n1` [SB-219980] the “%Inh” value was 0%. In the case of `Cc1ccc(NC(=O)Nc2ccc(Cl)c(C(F)(F)F)c2)cc1-c1ccc(C(=O)Nc2ccncc2)cc1` [GSK1398470], the “%Inh” value is reported as 0%. `COc1ccc(CSc2nnc(-c3ccc4c(c3)CCO4)o2)cc1` was tested, and the “%Inh” value was 0%. In the case of `NS(=O)(=O)c1cccc(N/C=C2\C(=O)Nc3ccc(S(=O)(=O)Cc4c(Cl)cccc4Cl)cc32)c1` [GSK398099], the “%Inh” value is reported as 0%. For `CNc1nc(-c2ccc3c(N)n[nH]c3c2)cc(N2C[C@@H](C(=O)NC3CCCCC3)OC[C@H]2C)n1` [GSK2375584], the “%Inh” value was 0%. `CS(=O)(=O)Cc1ccc(Nc2nccc(-c3c(-c4cccc(NC(=O)C5CCCCC5)c4)nn4ncccc34)n2)cc1` [GSK350559] was tested, and the “%Inh” value was 0%. With `COC(=O)c1cccc(NC(=O)NC2CCN(c3ccnc(Nc4ccc(OC)cc4)n3)C2)c1` (stereo not drawn) [GSK1379746] the “%Inh” value was 1%.
